Compound activity: PubChem, Pan Lab, Icahn School of Medicine at Mount Sinai
The full list was thinned out, with hits kept by preference.
RBX1-CUL1 inh = inhibitors of human ROC1-CUL1 ubiquitin ligase activity. hit rate 0.6% among 140,000. P62877+Q13616. inhibition, % at 10 µM. in vitro K48 di-Ub FRET, acceptor:donor ratio, 45 min; in the data active means inhibition above about 25%
* marks the source's active call; other numbers are inactive results.

`CCCCCCCC(=O)N=C1C(=O)N(c2ccccc2)N(C)C1C` (stereo not given) gave RBX1-CUL1 inh 11.4.
Cc1[nH][nH]c(=O)c1C(c1ccccc1I)c1c(C)[nH][nH]c1=O was read as RBX1-CUL1 inh -5.2.
CCOC(=O)c1nn(-c2ccccc2C(=O)O)c(N)c1C(N)=S was read as RBX1-CUL1 inh 9.7.
For Cc1cc(-c2ccccc2)nn1-c1nc2ccccc2s1 the results were RBX1-CUL1 inh -3.0.
For O=C(/C=C/c1ccco1)CCN1CCCCC1 the results were RBX1-CUL1 inh 16.1.
Screening O=C(CCN1Cc2ccccc2OC(c2ccccc2)C1)NCc1cc(-c2ccccc2)n[nH]1 (stereo not given) returned RBX1-CUL1 inh 4.5.
`Cc1nsc2nc3c(F)c(F)c(N[C@@H](C)c4ccccc4)c(F)c3cc12` gave RBX1-CUL1 inh 8.7.
For CCOc1ccccc1N1CCN(C(=O)/C=C/c2ccc(Br)cc2)CC1 the results were RBX1-CUL1 inh -7.9.
Screening Cc1ccc(NC(=O)c2ccc3c(c2)NC(=O)C(S(=O)(=O)c2ccccc2)C3=O)cc1Cl (stereo not given) returned RBX1-CUL1 inh 4.5.
`C/C=C/Cn1c(=O)c2c(nc3oc(C)c(C)n32)n(C)c1=O` gave RBX1-CUL1 inh -8.4.
Screening CC(=NCc1ccccc1)C1C(=O)c2cccc3c2N(CCC3)C1=O (stereo not given) returned RBX1-CUL1 inh -5.6.
Screening CC1=C(C(=O)Nc2ccccc2)C(c2cccs2)n2c(s/c(=C\c3cc(C)n(-c4ccccc4)c3C)c2=O)=N1 (stereo not given) returned RBX1-CUL1 inh -0.4.
O=C(CCCOc1ccc(Cl)cc1Cl)N1CCOCC1 was read as RBX1-CUL1 inh 0.5.
For CC(=O)Nc1ccc2c(c1)C1C=CCC1C(c1ccccc1F)N2 (stereo not given) the results were RBX1-CUL1 inh -7.5.
Screening Oc1ccc(NCc2cccc(OCc3ccc(Cl)cc3Cl)c2)cc1 returned RBX1-CUL1 inh 38.8*.
`COc1ccc(F)cc1S(=O)(=O)N1CCN(c2ccccc2F)CC1` gave RBX1-CUL1 inh 17.0.
For COc1cc(C(=O)NN(C(=S)SC)S(C)(=O)=O)cc(OC)c1OC the results were RBX1-CUL1 inh 5.7.
COc1ccc(/C=C2/C(=O)NN(c3ccccc3)C2=O)cc1OCc1c(F)cccc1Cl was read as RBX1-CUL1 inh 4.6.
`O=C(/C=C/c1ccco1)NCC12CC3CC(C1)CC(CNC(=O)/C=C/c1ccco1)(C3)C2` gave RBX1-CUL1 inh 103.3*.
For COC(=O)C(NNc1ccccc1C)(NC(=O)c1ccc(Cl)cc1Cl)C(F)(F)F (stereo not given) the results were RBX1-CUL1 inh -10.1.
For COC(=O)c1ccc([C@H]2Nc3ccc(S(=O)(=O)Nc4ccc(C)cc4)cc3[C@H]3C=CC[C@H]32)cc1 the results were RBX1-CUL1 inh 10.8.
`CC1=NN(c2ccc(C)cc2)C(=O)/C1=C\c1ccc(OC(C)C)cc1` gave RBX1-CUL1 inh 6.9.
Screening CC(=O)Nc1ccc(SC#N)c([N+](=O)[O-])c1 returned RBX1-CUL1 inh 0.7.
`CC(=O)c1sc2nc(SC/C=C/c3ccccc3)[nH]c(=O)c2c1C` gave RBX1-CUL1 inh 19.8.
`COc1ccccc1CNC(=O)C1C(=O)N=C2C=C(C)C=CN2C1=O` (stereo not given) gave RBX1-CUL1 inh -7.8.
For O=C(CSCc1ccc(Cl)cc1)N/N=C/c1c2ccccc2cc2ccccc12 the results were RBX1-CUL1 inh -8.6.
For CC(=O)c1cccc(NC(=O)/C=C/c2ccc(Br)cc2)c1 the results were RBX1-CUL1 inh 5.1.
CCSc1nc(N2CCOCC2)c2c(c1C#N)CC(C)(C)OC2 was read as RBX1-CUL1 inh 5.5.
Screening O=C1C=CC(=O)C(C(C=NCc2ccccc2)[N+](=O)[O-])=C1 (stereo not given) returned RBX1-CUL1 inh 97.3*.
`CC(C)(C)c1ccc(S(=O)(=O)Nc2cc(SCC(=O)O)c(O)c3ccccc23)cc1` gave RBX1-CUL1 inh 92.1*.
Screening COc1ccc(N2C(=O)/C(=C/c3cccn3C(C)(C)C)C(=O)NC2=S)cc1 returned RBX1-CUL1 inh 15.7.
For Cc1cc(C)nc(SCC(=O)N/N=C/c2cc(C)n(-c3ccccc3F)c2C)n1 the results were RBX1-CUL1 inh -11.1.
Screening CCOc1ccc(S(=O)(=O)N2CCC(Cc3ccccc3)CC2)cc1 returned RBX1-CUL1 inh 58.7*.
`CC(C(=O)OCC(=O)c1ccc(-c2ccccc2)cc1)N1C(=O)c2c(Cl)c(Cl)c(Cl)c(Cl)c2C1=O` (stereo not given) gave RBX1-CUL1 inh 3.8.
For O=C(NC1CCCC1)C1CC(=O)N(c2ccccc2Cl)C1 (stereo not given) the results were RBX1-CUL1 inh 3.5.
For O=C(O)c1ccc2c(c1)C1C=CCC1C(c1cccc3ccccc13)N2 (stereo not given) the results were RBX1-CUL1 inh 95.4*.
For O=C1c2c(Cl)c(Cl)c(Cl)c(Cl)c2C(=O)C1C(c1ccccc1)c1ccccc1 the results were RBX1-CUL1 inh 61.6*.
